Measured values from PubChem BioAssay AID1159580 (chemical genetic matrix, 2015).
Out of some 5,500 compounds screened, about 2,000 (36%) were called active. Roughly 18% stayed inconclusive and do not appear here. Rule as the data show it: active = normalized growth mostly below about 0.91 (no sharp cut-off); inconclusive = no clear call, values can overlap the other calls; inactive = mostly above about 0.92. The list shows a part of the results.

Test: chemical genetic growth profiling, strain panel (AID 1159580);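 also: tested at 20 µM; growth read once vehicle control cultures reached saturation at 30 °C; 1 = growth at the plate median or of vehicle wells; lower values mean less growth of the strain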
Details: S. cerevisiae deletion strains, growth OD
[1] = locus YAL013W, strain DEP1, active compounds read low
[2] = locus YBR229C, strain ROT2, active compounds read low
[3] = locus YCL061C, strain MRC1, active compounds read low
[4] = locus YDL101C, strain DUN1, active compounds read low
[5] = locus YDR150W, strain NUM1, active compounds read low
[6] = locus YEL061C, strain CIN8, active compounds read low
[7] = locus YGR078C, strain PAC10, active compounds read low
[8] = locus YHR030C, strain SLT2, active compounds read low
[9] = locus YHR087W, strain rtc3, active compounds read low
[10] = locus YJR043C, strain POL32, active compounds read low
[11] = locus YJR075W, strain HOC1, active compounds read low
[12] = locus YLR039C, strain RIC1, active compounds read low
[13] = locus YLR058C, strain SHM2 (second series), active compounds read low
[14] = locus YLR085C, strain ARP6, active compounds read low
[15] = locus YLR262C, strain YPT6, active compounds read low
[16] = locus YML094W, strain GIM5, active compounds read low
[17] = locus YMR219W, strain ESC1, active compounds read low
[18] = locus YMR263W, strain SAP30, active compounds read low
[19] = locus YMR307W, strain GAS1, active compounds read low
[20] = locus YNL153C, strain GIM3, active compounds read low
[21] = locus YNL298W, strain CLA4 (second series), active compounds read low
[22] = locus YNL322C, strain KRE1, active compounds read low
[23] = locus YNR030W, strain Alg12, active compounds read low
[24] = locus YPL055C, strain LGE1, active compounds read low
[25] = locus YPL241C, strain CIN2, active compounds read low
[26] = locus YPR135W, strain CTF4, active compounds read low
[27] = locus YOL006C, strain TOP1, active compounds read low

Measured: normalized growth

Cc1[nH]ncc1-c1ccccc1
inactive: [1] 1 | [2] 0.978 | [3] 0.973 | [4] 0.979 | [5] 1.01 | [6] 0.986 | [7] 0.998 | locus YGR229C, strain SMI1, active compounds read low 0.999 | [8] 0.981 | [9] 1.02 | locus YJL187C, strain SWE1, active compounds read low 0.983 | [10] 0.984 | [11] 1.02 | [12] 0.873 | [13] 0.986 | [14] 0.994 | [15] 0.896 | [16] 0.974 | [17] 0.995 | [18] 0.967 | [19] 0.933 | locus YNL128W, strain TEP1, active compounds read low 0.993 | [20] 0.961 | [21] 0.98 | [22] 1.01 | [23] 0.991 | [24] 1.07 | [25] 0.986 | [26] 0.921

COc1ccc(NS(=O)(=O)c2c(C)noc2C)cc1
inactive: [1] 1.03 | [2] 1.02 | [3] 1 | [4] 1.02 | [5] 0.995 | [6] 1.03 | [7] 1.04 | [8] 1.06 | [9] 1.02 | [10] 0.995 | [11] 1.02 | locus YKL190W, strain CNB1, active compounds read low 1 | [12] 1.02 | [13] 1 | [14] 1.02 | [15] 1.01 | [16] 1.07 | [17] 0.996 | [18] 0.993 | [19] 0.941 | [20] 1.02 | [21] 1.02 | [22] 1.01 | [23] 1.04 | [27] 1.03 | [24] 1.06 | [25] 0.911 | [26] 1.02

Cc1nn(Cc2ccc(C(=O)Sc3ccc(C(F)(F)F)cn3)o2)c(C)c1Br
inactive: locus YAR019C, strain CDC15, active compounds read low 0.965 | locus YBL105C, strain PKC1, active compounds read low 0.966 | locus YBR135W, strain CKS1, active compounds read low 0.955 | locus YBR136W, strain MEC1, active compounds read low 0.971 | locus YBR160W, strain CDC28, active compounds read low 0.967 | locus YDL017W, strain CDC7, active compounds read low 0.969 | locus YDL028C, strain MPS1, active compounds read low 0.969 | [4] 0.963 | locus YDL108W, strain KIN28, active compounds read low 0.961 | locus YDL132W, strain cdc53, active compounds read low 0.952 | locus YDL214C, strain PRR2, active compounds read low 0.882 | locus YDR052C, strain DBF4, active compounds read low 0.97 | locus YDR054C, strain cdc34, active compounds read low 0.953 | locus YDR226W, strain ADK1, active compounds read low 0.955 | locus YDR477W, strain SNF1, active compounds read low 0.834 | locus YER123W, strain YCK3, active compounds read low 0.878 | locus YER133W, strain GLC7, active compounds read low 0.898 | locus YFL009W, strain cdc4, active compounds read low 0.957 | locus YFL029C, strain CAK1, active compounds read low 0.962 | locus YFR003C, strain YPI1, active compounds read low 0.968 | locus YFR019W, strain FAB1, active compounds read low 0.932 | locus YFR028C, strain CDC14, active compounds read low 0.963 | locus YGR040W, strain KSS1, active compounds read low 0.81 | locus YGR052W, strain FMP48, active compounds read low 0.871 | locus YGR092W, strain DBF2, active compounds read low 0.855 | locus YHR079C, strain IRE1, active compounds read low 0.858 | locus YHR082C, strain KSP1, active compounds read low 0.763 | locus YIL147C, strain SLN1, active compounds read low 0.969 | locus YJL095W, strain BCK1, active compounds read low 0.827 | locus YJL128C, strain PBS2, active compounds read low 0.871 | locus YJL157C, strain FAR1, active compounds read low 0.911 | locus YJR016C, strain ILV3, active compounds read low 0.955 | locus YJR066W, strain TOR1 (second series), active compounds read low 0.885 | locus YJR066W, strain TOR1, active compounds read low 0.76 | locus YKL048C, strain ELM1, active compounds read low 0.896 | locus YKL067W, strain YNK1, active compounds read low 0.898 | locus YKL101W, strain HSL1, active compounds read low 0.861 | locus YKL193C, strain SDS22, active compounds read low 0.956 | locus YKL203C, strain TOR2, active compounds read low 0.892 | locus YLR133W, strain CKI1, active compounds read low 0.871 | locus YLR403W, strain SFP1, active compounds read low 0.722 | locus YML070W, strain DAK1, active compounds read low 0.894 | locus YMR001C, strain CDC5, active compounds read low 0.958 | locus YMR205C, strain PFK2 (second series), active compounds read low 0.881 | locus YMR277W, strain FCP1, active compounds read low 0.963 | locus YNL006W, strain LST8, active compounds read low 0.972 | locus YNL020C, strain ARK1, active compounds read low 0.882 | locus YNL161W, strain CBK1, active compounds read low 0.965 | locus YNL183C, strain NPR1, active compounds read low 0.777 | locus YNL207W, strain RIO2, active compounds read low 0.953 | locus YNL222W, strain SSU72, active compounds read low 0.963 | locus YNL307C, strain MCK1 (second series), active compounds read low 0.781 | locus YOL078W, strain AVO1, active compounds read low 0.961 | locus YOL136C, strain PFK27, active compounds read low 0.872 | locus YOR061W, strain CKA2, active compounds read low 0.816 | locus YOR119C, strain RIO1, active compounds read low 0.879 | locus YOR231W, strain MKK1, active compounds read low 0.847 | locus YOR329C, strain SCD5, active compounds read low 0.978 | locus YPL031C, strain PHO85, active compounds read low 0.867 | locus YPL153C, strain RAD53, active compounds read low 0.934 | locus YPL204W, strain HRR25, active compounds read low 0.925 | locus YPL209C, strain IPL1, active compounds read low 0.974 | locus YPR025C, strain CCL1, active compounds read low 0.965 | locus YPR106W, strain ISR1, active compounds read low 0.958 | locus YPR111W, strain DBF20, active compounds read low 0.93 | strain NNK1, active compounds read low 0.928 | strain TSCII, active compounds read low 0.961
active: [8] 0.615 | locus YHR205W, strain SCH9, active compounds read low 0.566 | locus YLR113W, strain HOG1, active compounds read low 0.677 | locus YPL256C, strain CLN2, active compounds read low 0.799

CCn1nc(C)c(Br)c1-c1nc(-c2ccc(C(F)(F)F)cc2)no1
inactive: [1] 1 | [2] 0.999 | [4] 1.02 | [5] 0.902 | [6] 1.01 | [7] 1.01 | [8] 1.08 | [9] 1 | [10] 1.01 | [11] 1 | [12] 0.982 | [13] 1.01 | [14] 1.14 | [15] 1.03 | [16] 1.03 | [17] 0.999 | [18] 1.02 | [19] 1.15 | [20] 0.985 | [21] 1.04 | [22] 1.01 | [23] 1.02 | [27] 1.14 | [24] 0.914 | [25] 0.981 | [26] 1.02
